Our source for the Inhibition values is ChEMBL document CHEMBL4513146, “CO-ADD screening of Karazin Kharkiv National University (Ukraine) compounds”.

Each structure is given as a SMILES string. Measured potencies and affinities stand elsewhere.

The first assay deals with Staphylococcus aureus. The conditions noted are these: Concentration 32 ug.mL-1;; ASSAY_TEST Inhibition of Bacterial Growth; detection method Absorption (OD600); MEDIA CAMHB; plate type 384well; NBS; CORNING #3640; time 18 hr.
As to `Cc1ccc(CNC(=O)Cn2nc3c(Sc4ccc(C)cc4C)nccn3c2=O)cc1`, the Inhibition is reported as -3.31%. The same measure, in the same setting: in the case of `O=c1c2nnc(SCc3ccccc3F)n2ccn1-c1ccc(Br)cc1` it was 14.85%; in that of `CCc1nnc2c(SCC(=O)Nc3ccc(C)cc3Br)nc3ccccc3n12`, 2.22%; in that of `Cc1ccc(-c2nc(CSc3nc4ccccc4n4c(C(C)C)nnc34)c(C)o2)cc1`, -8.56%. Same read-out and setting: in the case of `COc1cccc(-n2ccn3c(SCc4cc(C)ccc4C)nnc3c2=O)c1` it was 11.56%. As for `CCc1cccc(NC(=O)CSc2nnc3c(=O)n(-c4ccccc4)ccn23)c1`, the Inhibition is 0.07%. Turning to `CCc1nnc2c(SCC(=O)Nc3ccccc3Br)nc3ccccc3n12`, the Inhibition is 10.46%. Still for that read-out and setting: for `COc1ccc(N(Cc2ccc(C)cc2)S(=O)(=O)c2ccc3nnc(C)n3c2)cc1` the value was -1.53%; for `O=C(Cn1nc2ccc(Sc3ccccc3)nn2c1=O)N1CCN(c2ccc(F)cc2)CC1`, 9.78%. Same read-out and setting: in the case of `CCCCc1ccc(NC(=O)CSc2nc3ccccc3n3c(C(C)C)nnc23)cc1` it was -8.95%; in that of `Cc1nnc2c(SCC(=O)Nc3ccc4c(c3)OCCO4)nc3ccccc3n12`, 5.53%. On the same count and under the same terms, in the case of `COc1cccc(CN(c2ccc(F)c(F)c2)S(=O)(=O)c2ccc3nncn3c2)c1` it was -3.79%. Consider `CCOc1ccc(C(=O)CSc2nnc3c(=O)n(-c4ccc(F)cc4)ccn23)cc1`, for which the Inhibition was determined as 23.03%. Same read-out and setting: in the case of `COc1ccc(NC(=O)CSc2nnc3c(=O)n(-c4ccccc4)ccn23)cc1` it was -4.77%.

As to `CCc1ccc(N(Cc2cccc(F)c2)S(=O)(=O)c2cccn3c(CC)nnc23)cc1`, the Inhibition is 13.65%. On to `CCOc1ccccc1NC(=O)Cn1nc2c(Sc3ccccc3)nccn2c1=O`, for which the Inhibition is -2.46%. On the same count and under the same terms, for `CCCc1nnc2c(=O)n(CC(=O)Nc3cccc(C(C)=O)c3)c3ccccc3n12` the value was 2.4%; for `Cc1nnc2ccc(S(=O)(=O)N(Cc3ccccc3F)c3ccc(F)c(F)c3)cn12`, 3.86%. For the compound `CCCc1nnc2c(=O)n(CC(=O)Nc3ccc(Br)cc3)c3ccccc3n12`, the Inhibition is listed as 11.05%. On the same count and under the same terms, in the case of `O=C(Cn1nc2c(Oc3ccccc3)nccn2c1=O)Nc1ccc2c(c1)OCO2` it was 2.59%; in that of `COC(=O)c1ccc(CN(c2ccc(C)cc2)S(=O)(=O)c2ccc3nnc(C)n3c2)o1`, 4.75%. Still for that read-out and setting: for `CCc1ccccc1Sc1nccn2c(=O)n(CC(=O)Nc3ccc(OC)cc3)nc12` the value was -2.16%; for `CCOC(=O)c1ccc(NC(=O)Cn2nc3c4sc(N5CCCC5)nc4ncn3c2=O)cc1`, 6.07%; for `COc1ccc(-c2cc3c4nnc(SCC(=O)Nc5ccccc5Cl)n4ccn3n2)cc1`, -12.96%. On the same count and under the same terms, in the case of `COc1cc(NC(=O)Cn2nc3c(SC4CCCCC4)nccn3c2=O)cc(OC)c1` it was 0.44%. With `CC(C)c1nnc2c(SCC(=O)Nc3ccc(C#N)cc3)nc3ccccc3n12`, the Inhibition is reported as 2.21%.

The next assay concerns Escherichia coli. The following applies: Concentration 32 ug.mL-1;; ASSAY_TEST Inhibition of Bacterial Growth; detection method Absorption (OD600); MEDIA CAMHB; plate type 384well; NBS; CORNING #3640; time 18 hr.
For `Cc1ccc(NC(=O)Cn2c(=O)c3nnc(C(C)C)n3c3ccccc32)c(C)c1`, the Inhibition is 8.06%. On the same count and under the same terms, for `Cc1ccc(Sc2nccn3c(=O)n(CC(=O)Nc4cccc(Br)c4)nc23)c(C)c1` the value was -13.08%; for `Cc1cc(C)cc(Nc2nc(C)cc3nn(CC(=O)Nc4cccc(Cl)c4)c(=O)n23)c1`, -7.17%. The same measure, in the same setting: for `Cc1ccc(Oc2nccn3c(=O)n(CC(=O)N4CCN(c5ccccc5F)CC4)nc23)cc1` the value was -0.59%. On the same count and under the same terms, for `Cc1nnc2c(S(=O)(=O)N(Cc3ccccc3F)c3cc(F)cc(F)c3)cccn12` the value was 2.33%; for `O=c1n(Cc2nc(-c3ccc4c(c3)OCO4)no2)nc2ccc(-c3ccccc3)nn12`, -9.98%. On to `CC(C)c1ccc(Oc2nc3ccccc3n3c(=O)n(CC(=O)Nc4ccc5c(c4)OCO5)nc23)cc1`, for which the Inhibition was determined as 4.92%.

As to `Cc1cc2nn(CC(=O)Nc3ccccc3F)c(=O)n2c(Nc2ccc(C)c(F)c2)n1`, the Inhibition is reported as -14.62%.

For `Cc1ccc(NC(=O)Cn2nc3ccc(SCc4ccc(Cl)cc4)nn3c2=O)c(C)c1`, the Inhibition is given as -8.79%.

Regarding `Cc1ccccc1Oc1nccn2c(=O)n(CC(=O)Nc3ccc(C#N)cc3)nc12`, the Inhibition is reported as -0.39%. The same measure, in the same setting: in the case of `Cc1ccc(-c2cc3c4nn(CC(=O)Nc5ccc6c(c5)OCO6)c(=O)n4ccn3n2)cc1C` it was -12.23%; in that of `COc1cccc(Sc2nc3ccccc3n3c(=O)n(CC(=O)Nc4ccc(C)c(C)c4)nc23)c1`, 0.23%. As to `CCCCN(CC)C(=O)CSc1nnc2c(=O)n(Cc3ccccc3F)ccn12`, the Inhibition is listed as -7.34%. Consider `Cc1cc2nn(CC(=O)Nc3cc(F)cc(F)c3)c(=O)n2c(Nc2ccc(F)c(C)c2)n1`, for which the Inhibition is given as -2.56%. On the same count and under the same terms, for `Cc1ccc(CNC(=O)Cn2nc3c(Sc4ccc(C)cc4C)nccn3c2=O)cc1` the value was -11.72%; for `O=c1c2nnc(SCc3ccccc3F)n2ccn1-c1ccc(Br)cc1`, -2.34%; for `CCc1nnc2c(SCC(=O)Nc3ccc(C)cc3Br)nc3ccccc3n12`, -2.07%. Same read-out and setting: in the case of `Cc1ccc(-c2nc(CSc3nc4ccccc4n4c(C(C)C)nnc34)c(C)o2)cc1` it was -6.52%; in that of `COc1cccc(-n2ccn3c(SCc4cc(C)ccc4C)nnc3c2=O)c1`, -0.49%; in that of `CCc1cccc(NC(=O)CSc2nnc3c(=O)n(-c4ccccc4)ccn23)c1`, -11.7%. Take `CCc1nnc2c(SCC(=O)Nc3ccccc3Br)nc3ccccc3n12`: the Inhibition worked out at 0.26%. Same read-out and setting: in the case of `COc1ccc(N(Cc2ccc(C)cc2)S(=O)(=O)c2ccc3nnc(C)n3c2)cc1` it was -8.35%; in that of `O=C(Cn1nc2ccc(Sc3ccccc3)nn2c1=O)N1CCN(c2ccc(F)cc2)CC1`, 1.58%.

Turning to `CCCCc1ccc(NC(=O)CSc2nc3ccccc3n3c(C(C)C)nnc23)cc1`, the Inhibition is reported as -2.74%. On the same count and under the same terms, in the case of `Cc1nnc2c(SCC(=O)Nc3ccc4c(c3)OCCO4)nc3ccccc3n12` it was 3.38%. The same measure, in the same setting: in the case of `COc1cccc(CN(c2ccc(F)c(F)c2)S(=O)(=O)c2ccc3nncn3c2)c1` it was -13.18%.

With `CCOc1ccc(C(=O)CSc2nnc3c(=O)n(-c4ccc(F)cc4)ccn23)cc1`, the Inhibition came out at 1.42%.

On to `COc1ccc(NC(=O)CSc2nnc3c(=O)n(-c4ccccc4)ccn23)cc1`, for which the Inhibition is listed as -6.17%. As to `CCc1ccc(N(Cc2cccc(F)c2)S(=O)(=O)c2cccn3c(CC)nnc23)cc1`, the Inhibition is -0.18%.

`CCOc1ccccc1NC(=O)Cn1nc2c(Sc3ccccc3)nccn2c1=O`: the Inhibition is listed as -5.85%.

Regarding `CCCc1nnc2c(=O)n(CC(=O)Nc3cccc(C(C)=O)c3)c3ccccc3n12`, the Inhibition was -14.35%. Turning to `Cc1nnc2ccc(S(=O)(=O)N(Cc3ccccc3F)c3ccc(F)c(F)c3)cn12`, the Inhibition is given as -6.57%. Same read-out and setting: in the case of `CCCc1nnc2c(=O)n(CC(=O)Nc3ccc(Br)cc3)c3ccccc3n12` it was 2.53%; in that of `O=C(Cn1nc2c(Oc3ccccc3)nccn2c1=O)Nc1ccc2c(c1)OCO2`, -7.1%; in that of `COC(=O)c1ccc(CN(c2ccc(C)cc2)S(=O)(=O)c2ccc3nnc(C)n3c2)o1`, -4.99%. For the compound `CCc1ccccc1Sc1nccn2c(=O)n(CC(=O)Nc3ccc(OC)cc3)nc12`, the Inhibition is listed as -10.01%. The same measure, in the same setting: in the case of `CCOC(=O)c1ccc(NC(=O)Cn2nc3c4sc(N5CCCC5)nc4ncn3c2=O)cc1` it was -11.73%; in that of `COc1ccc(-c2cc3c4nnc(SCC(=O)Nc5ccccc5Cl)n4ccn3n2)cc1`, -8.41%; in that of `COc1cc(NC(=O)Cn2nc3c(SC4CCCCC4)nccn3c2=O)cc(OC)c1`, -4.73%.

As to `CC(C)c1nnc2c(SCC(=O)Nc3ccc(C#N)cc3)nc3ccccc3n12`, the Inhibition is reported as 1.03%.
